The list is not random: actives were taken first. Their share in the collection is about 6%.
Tau fluor cs: counter-screen for tau fibril formation inhibitors; 0.93% of 280,000 active; Potency, µM (top dose mostly 57.7 µM), without a hit: at the highest dose activity change, negative = decrease; tau K18 P301L Alexa594 fluorescence, heparin fibrillization; AID 1463; note: nearly all actives have a fitted effect of over 55% in size
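Human K18 P301L tau (15 uM unlabeled plus 0.24 uM Alexa 594-labeled, final) in 100 mM sodium acetate pH 7 was mixed with compound and 20 uM heparin and incubated 6 hr at 37 C.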
Sfp PPTase inh: inhibitors of Bacillus subtilis Sfp phosphopantetheinyl transferase. 3.5% of 310,000 active. Potency, µM, for the others: largest response in the series, negative = inhibition, usual class: inhibitors. Biochemical Sfp PPTase activity, qHTS. Q9F4F7;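 note: the enzyme is Sfp with the accession as filed and its product quenches rhodamine fluorescence; 0% = enzyme reaction without inhibitor and -100% = no enzyme wells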
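After 15 min at room temperature with compound, 15 nM Sfp received 5 uM rhodamine-CoA plus 12.5 uM BHQ-2-ybbR (50 mM Hepes pH 7.6, 10 mM MgCl2). Rate came from the fluorescence difference over 30 min, ex 525/em 598 nm.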
Tau FP inhib: blocks human tau fibril formation measured by polarization; K18 P301L tau heparin fibrillization, Alexa594 FP, 6 h; Potency, µM (series often up to 57.7 µM), for the others: top-dose activity, negative = inhibition, hits mostly inhibitors; 0.39% of 280,000 active; AID 1468; note: nearly all actives have a fitted effect of over 55% in size
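FP of Alexa 594-tau after heparin (20 uM) induction. Substrate: human K18 P301L, 15 uM unlabeled, 0.24 uM labeled. Buffer 100 mM sodium acetate pH 7. 6 hr, 37 C.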
VDR inh: vitamin D3 receptor (human) inhibition | P11473 | Potency, µM, inactives show max response, negative = inhibition, most hits filed as inhibitors | VDR-SRC2-3 peptide fluorescence polarization, 2 h | AID 504847 | 0.93% of 400,000 active
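After 23 nl compound addition and a short centrifugation, plates sat for 2 hours at ambient temperature; polarization of fluorescence then indicated loss of VDR binding to peptide SRC2-3.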
Tau ThT inhib: tau fibrillization inhibition (ThT binding) | recombinant tau K18 P301L (four-repeat tau fragment), heparin-induced fibrillization, ThT fluorescence | Potency, µM (top dose mostly 57.4 µM), for the others: at the top dose activity, negative = inhibition, hits mostly inhibitors | 2.1% of 270,000 active; note: nearly all actives have a fitted effect of over 55% in size
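Heparin-induced fibrillization of the P301L-mutant K18 repeat-domain fragment of human tau was followed by ThT binding in quantitative high-throughput format.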
PLK1 PBD inh: PLK1 (human) polo-box domain binding inhibition. P53350. Plk1 PBD binding of FITC phosphopeptide, fluorescence polarization. Potency, µM, for inactives: max response, negative = inhibition, most hits filed as inhibitors. 2.8% of 360,000 active. AID 720504; note: series mostly up to about 57 µM; nearly all actives have a fitted effect of over 65% in size
Target sequence (P53350 whole entry, looked up, the tested form may be a part): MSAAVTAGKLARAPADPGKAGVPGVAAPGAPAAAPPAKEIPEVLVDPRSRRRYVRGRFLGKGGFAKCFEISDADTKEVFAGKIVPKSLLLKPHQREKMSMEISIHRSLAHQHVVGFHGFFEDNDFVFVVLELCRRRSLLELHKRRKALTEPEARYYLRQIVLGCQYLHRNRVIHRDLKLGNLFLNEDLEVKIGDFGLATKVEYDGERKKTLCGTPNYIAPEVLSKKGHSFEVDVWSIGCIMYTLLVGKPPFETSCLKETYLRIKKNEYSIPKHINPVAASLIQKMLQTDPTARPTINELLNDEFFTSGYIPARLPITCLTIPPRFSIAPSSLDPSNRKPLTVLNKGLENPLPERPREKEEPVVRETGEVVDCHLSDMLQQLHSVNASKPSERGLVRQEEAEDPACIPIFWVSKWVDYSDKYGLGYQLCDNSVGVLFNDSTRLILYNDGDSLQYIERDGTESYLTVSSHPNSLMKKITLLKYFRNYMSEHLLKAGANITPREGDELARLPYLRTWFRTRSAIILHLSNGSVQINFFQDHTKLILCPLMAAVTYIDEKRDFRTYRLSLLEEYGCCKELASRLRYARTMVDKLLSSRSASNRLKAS
An asterisk follows results filed as active; u = inconclusive; x = not tested or not shown; [ ] = remark or other dose. Calls come from the whole dose curve; as a rule, active = well fitted curve in the direction sought with a large enough effect; inconclusive = small, poorly fitted or top-dose-only effect, or another doubt; inactive = no such curve, though single readings can be large; an effect the other way counts as inactive or inconclusive. Unless noted, % is set by controls: 0 for no effect and ±100 for the full control effect; potency is the fitted concentration of half-maximal effect.

SMILES	Tau fluor cs	Sfp PPTase inh	Tau FP inhib	VDR inh	Tau ThT inhib	PLK1 PBD inh
CC(=O)Nc1ccc(SC[C@H](Cc2ccccc2)N2CCN(CCc3ccccc3)CCC2=O)cc1	-24.2%	-10.5%	-0.6%	u	-15.8%	11.9µM*
CN(C)c1ccc(NC(=O)CCCc2ccccc2)cc1	-5.8%	22.4µM*	13.5%	-15.4%	u	-5.4%
CC(C)c1ccc(O)c(N)c1	10.1%	11.2µM*	10.1%	-5.7%	3.2%	1.1%
COc1ccc(NC(=O)Nc2cccs2)cc1Cl	10µM*[quencher]	44.7µM*	u	-25.9%	u	-10.5%
CC/C(=N\Nc1ccc([N+](=O)[O-])cc1)c1ccccc1	u	-15.3%	-10.4%	u	2µM*	16.8µM*
O=C(O)c1cccc(-n2c(-c3cnccn3)n[nH]c2=S)c1	12.4%	28.2µM*	-2.0%	-8.0%	6.7%	-15.1%
C/C(=N\NC(=O)c1cccc(N/N=C(\C)c2ccncc2)c1)c1ccncc1	-19.3%	5.7%	-0.9%	-20.5%	u	26.7µM*
COc1ccc(CN2CC(C(=O)N3CC(C)CC(C)C3)CC2=O)cc1 (centres undefined)	x	15.1%	x	-9.0%	x	26.7µM*
O=C1c2ccccc2NC2(CCCCC2)N1c1ccc(O)cc1	1.0%	16.7%	-3.1%	6.8%	-3.0%	-1.0%
O=C(Nc1cnn(Cc2ccc(Cl)cc2Cl)c1)c1cc(-c2cccs2)on1	-26.7%	-3.5%	-9.2%	4.6%	-3.5%	-0.5%
O=C(CSC1=Nc2ccccc2C2=NC(CCC(=O)NC3CCCCC3)C(=O)N12)Nc1cccc(C(F)(F)F)c1 (centres undefined)	-17.5%	x	2.4%	-1.7%	u	x
Cc1ncc(CO)c(/C=N/NC(=O)c2ccc(O)cc2)c1O	-4.0%	-3.7%	2.2%	-10.0%	-4.2%	-2.7%
C/C(=N/NC(=O)CNC(=O)c1cccnc1)c1ccc(Cl)c(Cl)c1	x	-0.1%	x	-10.3%	x	1.4%
CC(C)Oc1ccc(C(=O)N/N=C/c2ccc(-c3ccc(S(=O)(=O)Nc4ncccn4)cc3)o2)cc1	-19.3%	79.4µM*	-8.3%	-2.9%	u	u
C=CCNc1nc(Cl)nc(Nc2cc(Cl)ccc2OC)n1	x	-1.1%	x	u	x	21.2µM*
COc1ccc(/C=N/Nc2ccc(C(=O)O)cc2)cc1OC	-6.7%	5.0%	-2.8%	-5.2%	u	-3.3%
CCc1nnc(NC(=O)C2CC(=O)N(c3ccc(C)cc3)C2)s1 (centres undefined)	-7.2%	50.1µM*	5.5%	-10.9%	-14.9%	-25.1%
CCCCCCn1c(=O)[nH]c2nc3cc(N)c(C)cc3nc2c1=O	3.2%	u	3.6%	u	2.9%	2.99µM*
COc1ccc(NS(=O)(=O)c2ccc3[nH]c4c(c3c2)CCCC4)cc1Cl	8.91µM*[quencher]	x	-12.7%	18.0%	-12.7%	x
NS(=O)(=O)c1ccc2c(c1)C1C=CCC1C(C1CC=CCC1)N2 (centres undefined)	28.2µM*[quencher]	20µM*	u	-1.6%	35.5µM*	-24.5%
O=C(CN1C(=O)CCC1=O)Nc1nc(-c2ccc3ccccc3c2)cs1	7.4%	8.1%	2.8%	-17.8%	10.1%	0.8%
O=C(O)c1cc(/C=C/c2ccc(N3CCOCC3)c([N+](=O)[O-])c2)nc2ccccc12	-21.9%	15.7%	-4.6%	-14.1%	14.1µM*	u
CC(=O)N1c2ccc(S(=O)(=O)N3CCCCCC3)cc2CC1C(=O)NCc1ccccc1F (centres undefined)	7.8%	x	3.1%	2.9%	12.4%	x
CCc1nnc(NC(=O)c2nc(SCc3cccc(C)c3)ncc2Cl)s1	-21.5%	x	10.3%	-2.8%	u	x
Nc1ncnc2nc(SCCOc3ccc(Cl)cc3)[nH]c12	-14.0%	-4.7%	-3.6%	-1.1%	-17.5%	-2.3%
